Experimental data published in PubChem BioAssay AID778 (Sanford-Burnham Center for Chemical Genomics, 2007).
Screen size: about 96,000 compounds; about 20,000 (21%) were called active.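 Rule for the calls: active = CYP2C19 inhibition above a set limit at 5 µM in the primary screen (cut at about 50% in these data); inactive = the rest.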 Not all results are given here.

Biological target: Cytochrome P450 2C19 (Homo sapiens) (UniProt P33261)
Experiment: blockers of cytochrome P450 2C19 activity – biochemical, luminescence, ADME assay, primary screen (AID 778);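 note: plate controls were negative control wells for no effect and 2.5 mM tranylcypromine positive control for full effect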
Conditions: CYP2C19 Supersomes, luciferin-H EGE luminescence, 30 min; at 5 µM; hits give high values

Cytochrome P450 2C19 (Homo sapiens), sequence (P33261 whole entry, looked up): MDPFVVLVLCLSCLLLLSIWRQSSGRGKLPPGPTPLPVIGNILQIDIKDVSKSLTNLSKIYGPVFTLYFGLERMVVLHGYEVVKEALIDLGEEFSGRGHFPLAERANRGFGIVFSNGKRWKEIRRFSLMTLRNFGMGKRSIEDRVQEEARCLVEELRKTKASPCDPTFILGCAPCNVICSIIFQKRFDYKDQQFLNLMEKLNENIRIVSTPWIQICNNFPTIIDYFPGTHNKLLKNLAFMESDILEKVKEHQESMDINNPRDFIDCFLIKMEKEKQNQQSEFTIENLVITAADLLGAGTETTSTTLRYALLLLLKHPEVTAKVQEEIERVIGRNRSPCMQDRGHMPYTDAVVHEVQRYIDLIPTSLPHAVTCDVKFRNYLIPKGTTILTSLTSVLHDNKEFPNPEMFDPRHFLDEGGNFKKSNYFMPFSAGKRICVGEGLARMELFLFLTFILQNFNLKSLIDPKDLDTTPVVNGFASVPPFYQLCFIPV

SMILES | inhibition
O=C(c1cccs1)N1CCCC(c2nc(-c3ccc(F)cc3)no2)C1 (configuration not stated) | 64% (active)
C=CCSc1nc2c(c(=O)[nH]1)C(C(C)C)C(C#N)=C(N)O2 (configuration not stated) | -15.8% (inactive)
Cc1c(Nc2cc(N3CCCC(C)C3)c3nonc3c2[N+](=O)[O-])c(=O)n(-c2ccccc2)n1C (configuration not stated) | 19.5% (inactive)
CN(C)c1nc(N)nc(CSc2nnnn2-c2cccc3ccccc23)n1 | 24.3% (inactive)
CCN(CC)S(=O)(=O)c1ccc2nc(CSc3nnnn3-c3ccc(O)cc3)[nH]c2c1 | 66.1% (active)
COc1ccc(OC)c(CNC(=O)C2CCCN(c3nc4ccccc4o3)C2)c1 (configuration not stated) | 17.2% (inactive)
Cc1cc(NC(=O)c2cccc(N3C(=O)CCC3=O)c2)no1 | 3% (inactive)
CCc1nnc(NC(=O)CSc2nnc(-c3ccncc3)n2Cc2ccccc2)s1 | 41.3% (inactive)
C=CCn1c(SCC(=O)Nc2nc3ccccc3s2)nnc1-c1ccccc1O | 54.6% (active)
CCOC(=O)c1cccc(NC(=O)CN(c2ccc(C)cc2)S(=O)(=O)c2c(C)noc2C)c1 | 17.3% (inactive)
CCCCn1c(=S)[nH]c2ncccc2c1=O | 10.8% (inactive)
c1cnc(Nc2nc(-c3ccc4ccccc4c3)cs2)nc1 | -3.4% (inactive)
CCN(c1ccccc1)S(=O)(=O)c1ccc(C(=O)Nc2nccs2)cc1 | -4.3% (inactive)
O=C(O)CN(Cc1ccco1)S(=O)(=O)c1ccccc1 | -12.5% (inactive)
c1cnn(-c2cc(N3CCOCC3)ncn2)c1 | 5.4% (inactive)
O=C(O)C1CCCCC1C(=O)Nc1ccc(Cl)cc1 (configuration not stated) | 29.9% (inactive)
O=c1c2c(nc3n1CCCCC3)sc1c(O)cccc12 | 72.2% (active)
CCOC(=O)c1cnc(SC)nc1Sc1ccc(Cl)cc1Cl | 25.2% (inactive)
N#Cc1cccc(CSc2nnc(CCCO)n2-c2ccccc2)c1 | 8.4% (inactive)
CCN1C(=O)/C(=C\N2CCN(c3cccc(Cl)c3)CC2)SC1=S | 13% (inactive)
O=S(=O)(O)c1nc2ccccc2n1Cc1ccc(Cl)cc1 | 2.7% (inactive)
Cc1oc(-c2cccc(Cl)c2)[n+]([O-])c1C | -4.8% (inactive)
O=C(CSc1nc2ccccc2o1)N1c2ccccc2Sc2ccc(Cl)cc21 | 36.4% (inactive)
COc1cccc(NC(=O)c2ccccc2SC)c1 | 6.7% (inactive)
O=C(N/N=C\c1cccc(Br)c1)c1ccccc1-n1cccc1 | 73.3% (active)
CCc1nnc(NS(=O)(=O)c2ccc(N=Cc3c(C)[nH]n(-c4ccc(C)cc4)c3=O)cc2)s1 | -2.3% (inactive)
CC(=O)c1cccc(NC(=O)c2ccncc2)c1 | 74.6% (active)
